# Reference: the supplement of paper PMC10037445
# Whole data set: some 2,900 compounds, median “NF-kB SEAP reporter activity, fold change vs agonist alone” near 0.99, cut for the highest 2% near 2.6. Only a selection was taken, and the highest values are over-represented in it overall.
# How the values were obtained:
# [1] = tested on: RAW-Dual; test: NF-kB SEAP reporter activity, fold change vs agonist alone; higher = enhanced NF-kB activity
# Outline: (§1)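 After 50 nL of library stock was delivered by pin tool to RAW-Dual macrophages (50,000 cells/well, DMEM, 384-well plates), a PRR agonist was added 1 h later and the plates were kept at 37 °C, 5% CO2. Twenty hours later, IRF was read from supernatant by QuantiLuc luminescence and NF-κB by QuantiBlue absorbance at 620 nm. Reporter activity is stated as fold change over agonist-alone wells. Wells with IncuCyte confluency under 70% of agonist controls in both mask sets were counted as cytotoxic.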
# [2] = tested on: RAW-Dual; test: NF-kB SEAP reporter activity, fold change vs agonist alone; cytotoxicity flag (confluency mask): not cytotoxic; higher = enhanced NF-kB activity
# Outline: as §1
# [3] = tested on: RAW-Dual; test: NF-kB SEAP reporter activity, fold change vs agonist alone; cytotoxicity flag (confluency mask): cytotoxic (confluency <70% of control); higher = enhanced NF-kB activity
# Outline: as §1
# [4] = library stock concentration (final ~1000-fold dilution): 10 mM, cytotoxicity flag (confluency mask): cytotoxic (confluency <70% of control), agonist: Imiquimod (TLR7) […]
# [5] = library stock concentration (final ~1000-fold dilution): 10 mM, cytotoxicity flag (confluency mask): cytotoxic (confluency <70% of control), agonist: MPLA (TLR4) […]
# [6] = agonist: ODN 1826 (TLR9) 0.5 ug/mL
# [7] = agonist: Pam2CSK4 (TLR2/6) 0.1 ug/mL
# [8] = agonist: Pam3CSK4 (TLR2/1) 0.1 ug/mL
# [9] = library stock concentration (final ~1000-fold dilution): 10 mM, cytotoxicity flag (confluency mask): not cytotoxic, agonist: Imiquimod (TLR7) […]
# [10] = library stock concentration (final ~1000-fold dilution): 10 mM, cytotoxicity flag (confluency mask): not cytotoxic, agonist: MPLA (TLR4) […]
structure (smiles),measurement,setting,value
Cl.Cl.Cn1cc(CNCC2CCN(c3ncc(C(=O)NO)cn3)CC2)c2ccccc21,NF-kB SEAP reporter activity,[1]; [4],2.52
same,NF-kB SEAP reporter activity,[1]; [5],2.65
Cn1cc(CC(N)C(=O)O)c2ccccc21 (stereo not given),NF-kB SEAP reporter activity,"[1]; library stock concentration (final ~1000-fold dilution): 2 mM, cytotoxicity flag (confluency mask): not cytotoxic, agonist: Imiquimod (TLR7) […]",0.994
same,NF-kB SEAP reporter activity,"[1]; library stock concentration (final ~1000-fold dilution): 2 mM, cytotoxicity flag (confluency mask): not cytotoxic, agonist: MPLA (TLR4) […]",1.05
COc1ccc(CCC(=O)N(c2nccc3ccccc23)C2CCCNC2)cc1 (stereo not given) (library stock concentration (final ~1000-fold dilution): 10 mM),NF-kB SEAP reporter activity,[2]; agonist: LPS (TLR4) 0.1 ug/mL,1.05
same,NF-kB SEAP reporter activity,[2]; [6],0.84
same,NF-kB SEAP reporter activity,[2]; [7],1.09
same,NF-kB SEAP reporter activity,[2]; [8],1.08
COc1ccc(CCC(=O)N(c2nccc3ccccc23)C2CCCNC2)cc1 (stereo not given),NF-kB SEAP reporter activity,[1]; [9],1.07
same,NF-kB SEAP reporter activity,[1]; [10],1.29
CS(=O)(=O)c1cccc(CC(NC(=O)c2c(Cl)cc3c(c2Cl)CCN(C(=O)c2ccc4ccoc4c2)C3)C(=O)O)c1 (stereo not given) (library stock concentration (final ~1000-fold dilution): 10 mM),NF-kB SEAP reporter activity,[2]; agonist: LPS (TLR4) 0.1 ug/mL,0.994
same,NF-kB SEAP reporter activity,[2]; [6],1
same,NF-kB SEAP reporter activity,[2]; [7],1.03
same,NF-kB SEAP reporter activity,[2]; [8],0.941
CS(=O)(=O)c1cccc(CC(NC(=O)c2c(Cl)cc3c(c2Cl)CCN(C(=O)c2ccc4ccoc4c2)C3)C(=O)O)c1 (stereo not given),NF-kB SEAP reporter activity,[1]; [9],0.947
same,NF-kB SEAP reporter activity,[1]; [10],1.04
O=[N+]([O-])c1ccc(S(=O)(=O)N2CCN(c3ccnc4cc(Cl)ccc34)CC2)c([N+](=O)[O-])c1 (library stock concentration (final ~1000-fold dilution): 10 mM),NF-kB SEAP reporter activity,[3]; agonist: LPS (TLR4) 0.1 ug/mL,0.384
same,NF-kB SEAP reporter activity,[3]; [6],0.333
same,NF-kB SEAP reporter activity,[3]; [7],0.229
same,NF-kB SEAP reporter activity,[3]; [8],0.196
O=[N+]([O-])c1ccc(S(=O)(=O)N2CCN(c3ccnc4cc(Cl)ccc34)CC2)c([N+](=O)[O-])c1,NF-kB SEAP reporter activity,[1]; [4],0.787
same,NF-kB SEAP reporter activity,[1]; [5],0.37
Cn1cc(/C=C/C(=O)c2cccc(F)c2)cc1/C=C/C(=O)NO (library stock concentration (final ~1000-fold dilution): 10 mM),NF-kB SEAP reporter activity,[2]; agonist: LPS (TLR4) 0.1 ug/mL,1.26
same,NF-kB SEAP reporter activity,[2]; [6],0.787
same,NF-kB SEAP reporter activity,[2]; [7],0.605
same,NF-kB SEAP reporter activity,[2]; [8],0.528
O=C(/C=C/c1cccc(S(=O)(=O)Nc2ccccc2)c1)NO (library stock concentration (final ~1000-fold dilution): 10 mM),NF-kB SEAP reporter activity,[3]; agonist: LPS (TLR4) 0.1 ug/mL,5.83
same,NF-kB SEAP reporter activity,[3]; [6],2.3
same,NF-kB SEAP reporter activity,[3]; [7],0.848
same,NF-kB SEAP reporter activity,[3]; [8],1.76
Cn1cc(/C=C/C(=O)c2cccc(F)c2)cc1/C=C/C(=O)NO,NF-kB SEAP reporter activity,[1]; [9],0.803
same,NF-kB SEAP reporter activity,[1]; [10],1.06
O=C(/C=C/c1cccc(S(=O)(=O)Nc2ccccc2)c1)NO,NF-kB SEAP reporter activity,[1]; [4],2.39
same,NF-kB SEAP reporter activity,[1]; [5],2.58
COc1cccc(NC(=O)/C=C/c2ccc(Cl)cc2)c1 (library stock concentration (final ~1000-fold dilution): 10 mM),NF-kB SEAP reporter activity,[2]; agonist: LPS (TLR4) 0.1 ug/mL,1.18
same,NF-kB SEAP reporter activity,[2]; [6],0.828
same,NF-kB SEAP reporter activity,[2]; [7],0.682
same,NF-kB SEAP reporter activity,[2]; [8],0.711
COc1cccc(NC(=O)/C=C/c2ccc(Cl)cc2)c1,NF-kB SEAP reporter activity,[1]; [9],1.02
same,NF-kB SEAP reporter activity,[1]; [10],1.04
CC(=O)Oc1cc2c(s1)CCN(C(C(=O)C1CC1)c1ccccc1F)C2.Cl (stereo not given) (library stock concentration (final ~1000-fold dilution): 10 mM),NF-kB SEAP reporter activity,[2]; agonist: LPS (TLR4) 0.1 ug/mL,0.766
same,NF-kB SEAP reporter activity,[2]; [6],0.821
same,NF-kB SEAP reporter activity,[2]; [7],0.958
same,NF-kB SEAP reporter activity,[2]; [8],0.688
CC(=O)Oc1cc2c(s1)CCN(C(C(=O)C1CC1)c1ccccc1F)C2.Cl (stereo not given),NF-kB SEAP reporter activity,[1]; [10],0.869
C=CC(=O)N1CC/C(=C\c2ccc(F)c([N+](=O)[O-])c2)C(=O)/C(=C/c2ccc(F)c([N+](=O)[O-])c2)C1,NF-kB SEAP reporter activity,[1]; [9],0.151
same,NF-kB SEAP reporter activity,[1]; [10],0.267
C=CC(=O)N1CC/C(=C\c2ccc(F)c([N+](=O)[O-])c2)C(=O)/C(=C/c2ccc(F)c([N+](=O)[O-])c2)C1 (library stock concentration (final ~1000-fold dilution): 10 mM),NF-kB SEAP reporter activity,[2]; agonist: LPS (TLR4) 0.1 ug/mL,0.222
same,NF-kB SEAP reporter activity,[2]; [6],0.198
same,NF-kB SEAP reporter activity,[2]; [7],0.0699
same,NF-kB SEAP reporter activity,[2]; [8],0.144
CC1CNC(=O)c2cnn3ccc(nc23)NC(C)c2cc(F)ccc2O1 (stereo not given) (library stock concentration (final ~1000-fold dilution): 10 mM),NF-kB SEAP reporter activity,[2]; agonist: LPS (TLR4) 0.1 ug/mL,1.58
same,NF-kB SEAP reporter activity,[2]; [6],0.9
same,NF-kB SEAP reporter activity,[2]; [7],0.5
same,NF-kB SEAP reporter activity,[2]; [8],0.422
CC1CNC(=O)c2cnn3ccc(nc23)NC(C)c2cc(F)ccc2O1 (stereo not given),NF-kB SEAP reporter activity,[1]; [9],0.753
same,NF-kB SEAP reporter activity,[1]; [10],0.916
O=C(Nc1ccc(-c2ccnc(Nc3ccc(N4CCOCC4)cc3)n2)cc1)C1CCCN1 (stereo not given),NF-kB SEAP reporter activity,[1]; [9],1.6
same,NF-kB SEAP reporter activity,[1]; [10],2.46
N#CCNC(=O)c1ccc(-c2ccnc(Nc3ccc(N4CCOCC4)cc3)n2)cc1,NF-kB SEAP reporter activity,[1]; [9],1.02
same,NF-kB SEAP reporter activity,[1]; [10],0.925
N#Cc1cc(-c2ccnc(Nc3ccc(N4CCOCC4)cc3)n2)ccc1OC1CCOCC1 (library stock concentration (final ~1000-fold dilution): 10 mM),NF-kB SEAP reporter activity,[2]; agonist: LPS (TLR4) 0.1 ug/mL,0.526
same,NF-kB SEAP reporter activity,[2]; [6],1.39
same,NF-kB SEAP reporter activity,[2]; [7],0.463
same,NF-kB SEAP reporter activity,[2]; [8],3.66
O=C(Nc1ccc(-c2ccnc(Nc3ccc(N4CCOCC4)cc3)n2)cc1)C1CCCN1 (stereo not given) (library stock concentration (final ~1000-fold dilution): 10 mM),NF-kB SEAP reporter activity,[2]; agonist: LPS (TLR4) 0.1 ug/mL,1.86
same,NF-kB SEAP reporter activity,[2]; [6],0.272
same,NF-kB SEAP reporter activity,[2]; [7],1.05
same,NF-kB SEAP reporter activity,[2]; [8],1.67
N#Cc1cc(-c2ccnc(Nc3ccc(N4CCOCC4)cc3)n2)ccc1OC1CCOCC1,NF-kB SEAP reporter activity,[1]; [9],1.85
same,NF-kB SEAP reporter activity,[1]; [10],2.02
N#CCNC(=O)c1ccc(-c2ccnc(Nc3ccc(N4CCOCC4)cc3)n2)cc1 (library stock concentration (final ~1000-fold dilution): 10 mM),NF-kB SEAP reporter activity,[2]; agonist: LPS (TLR4) 0.1 ug/mL,0.233
same,NF-kB SEAP reporter activity,[2]; [6],1.01
same,NF-kB SEAP reporter activity,[2]; [7],0.233
same,NF-kB SEAP reporter activity,[2]; [8],1.08
